# CtBP-E1A blk = blocks the CtBP interaction with E1A | AlphaScreen GST-E1A/His-CtBP binding, 1536-well; stronger effect = lower value | activity change, % (no concentration beside the values) | 340,000 compounds, 0.49% hits; in the data active = activity change below about -65%; inconclusive = mostly about -30% to -63%
#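 In 5 uL wells, 23 nL compound meets equimolar GST-E1A and His-CtBP (5X stock 125 nM each) for 2 h, 37 °C. Beads (5X, 50 ug/mL) then 1 h, 37 °C, dark.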
# GALK inhibitor = blocks human galactokinase activity | P51570 | Purified GALK, Kinase-Glo residual ATP luminescence | Potency, µM (titrated, usually from 57.5 µM), for the others: at the top dose activity change, negative = inhibition, actives largely listed as inhibitors | 270,000 compounds, 0.007% hits | AID 1868; note: potency is the fitted concentration of half-maximal effect
#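 The enzyme phosphorylates galactose (100 uM) using ATP (35 uM); inhibition is detected as higher residual ATP, quantified by bioluminescence after 1 h reaction at room temperature, pH 8.0.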
# Eya2 inh = Eya2 (human) phosphatase inhibition. Potency, µM (doses to about 76.9 µM), without a hit: at the highest dose activity, negative = inhibition, actives largely listed as inhibitors. O00167. recombinant Eya2, OMFP fluorescence dephosphorylation (OMFP is methylfluorescein phosphate). 330,000 compounds, 0.006% hits; note: potency is the fitted concentration of half-maximal effect
#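 Eya2 protein (added as 0.2 uM solution) was preincubated with compound for 10 min at ambient temperature in 50 mM HEPES pH 7.5, 50 mM NaCl, 5 uM MgCl2, 0.05% BSA, 1 mM DTT. OMFP (added at 50 uM) then reacted 10 min; fluorescence read at 485/525 nm.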
# Six1-Eya2 blk = Six1/Eya2 interaction inhibition. AlphaScreen GST-Six1/His-Eya2 binding, biochemical; stronger effect = lower value. activity change, % (no concentration beside the values). 360,000 compounds, 0.56% hits; in the data active = activity change below about -65%; inconclusive = mostly about -30% to -63%
# Target sequence (O00167 whole entry, looked up): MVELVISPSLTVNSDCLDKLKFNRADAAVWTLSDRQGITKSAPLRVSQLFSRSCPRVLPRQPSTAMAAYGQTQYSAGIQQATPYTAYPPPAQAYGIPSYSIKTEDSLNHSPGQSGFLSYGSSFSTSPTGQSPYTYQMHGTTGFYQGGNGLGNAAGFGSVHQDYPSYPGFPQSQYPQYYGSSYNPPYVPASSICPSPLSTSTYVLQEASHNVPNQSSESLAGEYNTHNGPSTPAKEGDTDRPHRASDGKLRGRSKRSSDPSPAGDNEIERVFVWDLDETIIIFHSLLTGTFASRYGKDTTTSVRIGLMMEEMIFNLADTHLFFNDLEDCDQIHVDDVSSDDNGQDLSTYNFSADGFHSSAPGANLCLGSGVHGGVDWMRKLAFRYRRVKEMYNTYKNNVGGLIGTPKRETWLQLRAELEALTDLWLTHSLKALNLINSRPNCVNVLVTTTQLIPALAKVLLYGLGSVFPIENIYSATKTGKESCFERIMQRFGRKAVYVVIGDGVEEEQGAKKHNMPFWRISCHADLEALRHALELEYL
# Target sequence (Q15475 whole entry, looked up): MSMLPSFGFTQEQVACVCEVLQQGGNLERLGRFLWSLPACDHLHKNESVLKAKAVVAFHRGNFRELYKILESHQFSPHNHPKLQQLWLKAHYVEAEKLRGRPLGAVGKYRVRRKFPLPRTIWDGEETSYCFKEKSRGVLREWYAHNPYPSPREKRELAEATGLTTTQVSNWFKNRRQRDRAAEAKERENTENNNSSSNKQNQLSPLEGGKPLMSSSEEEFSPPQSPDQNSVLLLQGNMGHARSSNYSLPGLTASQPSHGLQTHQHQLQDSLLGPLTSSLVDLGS
#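 Homogeneous AlphaScreen proximity assay pairing GST-Six1 with His-tagged Eya2 (added as 5X mix: 250 nM and 500 nM) in 50 mM Tris pH 8.0, 300 mM NaCl, 1 mM TCEP. Glutathione donor and nickel acceptor beads; 1 h, 37 °C, dark.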
# Apoferritin bind = binds horse apoferritin like a general anesthetic | Potency, µM (doses to about 77.5 µM), without a hit: at the highest dose activity change, negative = displacement, hits mostly inhibitors | AID 485281 | apoferritin/1-aminoanthracene competitive binding, fluorescence | P02791 | 350,000 compounds, 0.074% hits; note: potency is the fitted concentration of half-maximal effect; nearly all actives have a fitted effect of over 20% in size
#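 In PBS, apoferritin at 10 uM is loaded with 1-AMA from a 50% saturated solution. After 10 min of compound exposure at ambient temperature, reduced 535 nm fluorescence indicates probe displacement.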
# KDM4E inh = JMJD2E (human) inhibition; B2RXH2; AID 2147; JMJD2E catalytic domain, FDH-coupled NADH fluorescence (FDH is formaldehyde dehydrogenase); 230,000 compounds, 1.6% hits; Potency, µM (titrated, usually from 57.1 µM), without a hit: at the highest dose activity change, negative = inhibition, most hits filed as inhibitors; active = well fitted inhibition curve with a large enough effect, not every such curve was filed as active; inconclusive = small, poorly fitted or top-dose-only effect, or another doubt; inactive = no such curve, though single readings can be large or run the other way;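 note: potency is the fitted concentration of half-maximal effect; 0% = wells with enzyme and -100% = buffer wells without enzyme; nearly all actives have a fitted effect of over 50% in size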
# * hit, by the source's call; ? = inconclusive; nt = not tested or not shown; [ ] = remark or other dose. Many of the other results were omitted from the sample, so hits are more common in it than they were. Unless noted, calls come from the whole dose curve; as a rule, active = well fitted curve in the direction sought with a large enough effect; inconclusive = small, poorly fitted or top-dose-only effect, or another doubt; inactive = no such curve, though single readings can be large; an effect the other way counts as inactive or inconclusive. Unless noted, % is set by controls: 0 for no effect and ±100 for the full control effect.
SMILES,CtBP-E1A blk,GALK inhibitor,Eya2 inh,Six1-Eya2 blk,Apoferritin bind,KDM4E inh
COc1ccc(-n2nnnc2SCC(=O)c2ccc(O)c(O)c2)cc1,-10,-1%,-1%,-10,-4%,11µM*
CCN(CC)CCN(C(=O)CN1C(=O)c2ccccc2C1=O)c1nc2cc3c(cc2s1)OCO3,-83*,-2%,6%,-10,?,nt
Cc1cc(Nc2ccccc2)nc(-c2ccccc2O)n1,2,-2%,-7%,2,-12%,?
CC1(C)Nc2ccc(O)cc2-c2c1ssc2=S,-15,0%,6%,?,4%,-13%
Cc1ccc(C(=O)Oc2ccc(/C=C3\C(=N)N4N=C(N5CCOCC5)SC4=NC3=O)cc2)cc1,?,nt,-21%,-88*,?,nt
Cc1cc2oc(=O)cc(-c3cc4ccccc4o3)c2cc1O,nt,0%,-4%,1,-14%,nt
Cc1cc(-c2nnc3n2N=C(c2ccccc2)CS3)n[nH]1,?,-1%,29%,?,-6%,10%
Oc1ccc(C2=Nn3c(nnc3-c3ccco3)SC2)cc1O,-94*,-11%,-4%,-89*,-1%,2%
Cc1ccc(C(=O)NC2(O)C(=O)c3ccccc3C2=O)cc1C,-20,?,-13%,8,-4%,14µM*
O=C(N/N=C/c1ccccc1O)c1cccc(C(F)(F)F)c1,-81*,-1%,-8%,-79*,12%,?
O=C(O)c1ccc(NC(=O)[C@H](Cc2ccc(O)cc2)NC(=O)c2ccccc2)cc1,nt,nt,nt,nt,-4%,nt
COc1cc(/C=N/NC(=O)C2=NNC(=O)C2C)ccc1O (stereo not given),6,-2%,-10%,-3,-9%,-13%
COC(=O)c1ccc(NC(=O)CSc2nn3c(=O)c(C)nnc3s2)cc1,-93*,4%,2%,-67*,-6%,nt
CCOCc1cc(CN2CCN(c3ccccc3OC)CC2)c(O)c2ncccc12,nt,nt,nt,nt,-6%,nt
O=C(NCc1ccccc1)C1CCCN1S(=O)(=O)c1ccc(F)cc1 (stereo not given),-81*,6%,-8%,0,8%,nt
O=c1c(-c2ccc(Cl)cc2)[n+]([O-])c2ccccc2n1O,-7,1%,13%,8,94%,-12%
CCc1nc2ccc(C(=O)NCCc3ccc(OC)cc3OC)cc2nc1CC,nt,nt,nt,nt,0%,nt
Nc1nc2c(ncn2C2OC(COC(=O)c3ccccc3)C(OC(=O)c3ccccc3)C2OC(=O)c2ccccc2)c(=O)[nH]1 (stereo not given),nt,nt,nt,nt,-9%,-4%
O=C1c2ccccc2C(=O)c2c(NCCc3ccc(O)cc3)ccc(NCCc3ccc(O)cc3)c21,nt,nt,-19%,nt,nt,nt
COc1ccc(-c2nc(-c3ccccn3)no2)cc1,3,24%,?,0,-11%,-1%
N#C/C(=C\c1ccc(-c2ccc(C(=O)O)cc2)o1)c1nc2ccccc2[nH]1,?,0%,26%,-24,0%,28µM*
COc1cc2c(cc1OC)C(Cc1ccc(O)cc1)NCC2 (stereo not given),3,nt,5%,-2,-11%,7%
O=C(NC1(O)C(=O)c2ccccc2C1=O)c1ccc(C(F)(F)F)cc1,-23,?,?,74,3%,?
Nc1ncnc(Oc2cccc3cccnc23)c1[N+](=O)[O-],-13,-2%,-5%,-67*,-11%,-17%
CCc1ccc(-n2c(C)cc(/C=N/NC(=O)OC)c2C)cc1,nt,0%,-12%,-16,?,10µM*
SMILES,CtBP-E1A blk,GALK inhibitor,Eya2 inh,Six1-Eya2 blk,Apoferritin bind,KDM4E inh
O=C(N/N=C\c1ccccc1O)c1ccccc1O,nt,nt,nt,nt,nt,5µM*
CCOC(=O)c1c2c3c(cccc3n(C)c1=O)C(=O)c1ccccc1-2,-83*,3%,-12%,-69*,-13%,nt
Cc1cc(/C=C2/NC(=O)N(c3ccccc3)C2=O)c(C)n1-c1cccnc1,0,1%,6%,-14,-15%,20µM*
CN1/C(=C\C=Nc2ccc3ccccc3c2)C(C)(C)c2ccccc21,nt,-2%,11%,nt,?,?
COc1ccccc1NC(=O)Cn1c(C)cc(=O)c2cccc(OC)c21,?,0%,6%,-23,58%,?
Cc1ccc(Nc2c(-c3ccc(C)s3)nc3ncccn23)cc1,nt,nt,nt,nt,4%,nt
Cc1ccc(C)c(NC(=S)Nc2cccc3cnccc23)c1,-6,10%,-8%,-7,-15%,28µM*
COC(=O)NC(c1ccccc1)C(C(=O)OC)C(=O)OC (stereo not given),nt,nt,nt,nt,-5%[15.3 µM],nt
COc1cccc(/C=N/Nc2nc(Nc3ccccc3)nc(-n3nc(C)cc3C)n2)c1O,?,1%,-33%,?,?,20µM*
Nc1nc(-c2ccccn2)nc(N)c1Cc1c(F)cccc1Cl,-92*,0%,9%,-79*,-7%,15%
CCOC(=O)/C=C(\C)Sc1cc(=O)oc2ccccc12,6,-2%,5%,4,7%,-3%
C=CCC(Nc1ccc(OC)cc1)C(=O)OCC (stereo not given),nt,nt,nt,nt,nt,10%
Cc1cc(C)c2nc(NNC(=O)c3ccc(S(=O)(=O)N4CCc5ccccc5C4)cc3)sc2c1,-18,nt,18%,-1,-19%,5%
NC(=S)NNc1cccc2cccnc12,-92*,2%,3%,-92*,?,-8%
Cc1noc(C)c1-c1ccc2ncnc(NCc3cccc(F)c3)c2c1,nt,nt,nt,nt,-11%,nt
CCOc1cc(Br)cc(/C=N/NC(=O)c2cccnc2)c1O,-92*,-1%,-11%,-67*,-10%,nt
O=C(N/N=C/c1cc([N+](=O)[O-])ccc1O)C12CC3CC(CC(C3)C1)C2,-9,-1%,13%,-5,-9%,?
CCN1/C(=C/C=C/C=C/c2sc3ccccc3[n+]2CC)Sc2ccccc21,nt,18%,-7%,nt,?,22µM*
CCOC(=O)c1c2c(n(Cc3ccccc3)c1C)C(=O)C(=O)c1ccccc1-2,-79*,nt,nt,?,nt,nt
Cc1ccc(C)c(S(=O)(=O)N2CCN(Cc3ccc(O)c4ncccc34)CC2)c1,-86*,12%,-10%,-79*,-7%,3.5µM*
CCOC(=O)/C(C#N)=C/c1ccc(OC(=O)c2ccccn2)cc1,-3,2%,2%,-87*,-16%,?
Cc1ccc2oc(-c3cc(NC(=O)c4ccc5c(c4)OCCO5)cc(C)c3O)nc2c1,nt,nt,nt,nt,-1%,nt

# Source: PubChem BioAssay (National Center for Advancing Translational Sciences (NCATS))
